Rows were chosen to be rich in hits. Some 3.9% of all compounds tested hit in one or more screens of this group.
PLC-beta3 inh: human PLC-beta3 inhibitors, primary screen, biochemical, fluorescence; Purified PLC-beta3, fluorogenic substrate; inhibition, % at 12.2 µM; 370,000 tested, 0.18% active; AID 720704, 2013; in the data active = inhibition above about 11%
Target sequence (Q01970 whole entry, looked up): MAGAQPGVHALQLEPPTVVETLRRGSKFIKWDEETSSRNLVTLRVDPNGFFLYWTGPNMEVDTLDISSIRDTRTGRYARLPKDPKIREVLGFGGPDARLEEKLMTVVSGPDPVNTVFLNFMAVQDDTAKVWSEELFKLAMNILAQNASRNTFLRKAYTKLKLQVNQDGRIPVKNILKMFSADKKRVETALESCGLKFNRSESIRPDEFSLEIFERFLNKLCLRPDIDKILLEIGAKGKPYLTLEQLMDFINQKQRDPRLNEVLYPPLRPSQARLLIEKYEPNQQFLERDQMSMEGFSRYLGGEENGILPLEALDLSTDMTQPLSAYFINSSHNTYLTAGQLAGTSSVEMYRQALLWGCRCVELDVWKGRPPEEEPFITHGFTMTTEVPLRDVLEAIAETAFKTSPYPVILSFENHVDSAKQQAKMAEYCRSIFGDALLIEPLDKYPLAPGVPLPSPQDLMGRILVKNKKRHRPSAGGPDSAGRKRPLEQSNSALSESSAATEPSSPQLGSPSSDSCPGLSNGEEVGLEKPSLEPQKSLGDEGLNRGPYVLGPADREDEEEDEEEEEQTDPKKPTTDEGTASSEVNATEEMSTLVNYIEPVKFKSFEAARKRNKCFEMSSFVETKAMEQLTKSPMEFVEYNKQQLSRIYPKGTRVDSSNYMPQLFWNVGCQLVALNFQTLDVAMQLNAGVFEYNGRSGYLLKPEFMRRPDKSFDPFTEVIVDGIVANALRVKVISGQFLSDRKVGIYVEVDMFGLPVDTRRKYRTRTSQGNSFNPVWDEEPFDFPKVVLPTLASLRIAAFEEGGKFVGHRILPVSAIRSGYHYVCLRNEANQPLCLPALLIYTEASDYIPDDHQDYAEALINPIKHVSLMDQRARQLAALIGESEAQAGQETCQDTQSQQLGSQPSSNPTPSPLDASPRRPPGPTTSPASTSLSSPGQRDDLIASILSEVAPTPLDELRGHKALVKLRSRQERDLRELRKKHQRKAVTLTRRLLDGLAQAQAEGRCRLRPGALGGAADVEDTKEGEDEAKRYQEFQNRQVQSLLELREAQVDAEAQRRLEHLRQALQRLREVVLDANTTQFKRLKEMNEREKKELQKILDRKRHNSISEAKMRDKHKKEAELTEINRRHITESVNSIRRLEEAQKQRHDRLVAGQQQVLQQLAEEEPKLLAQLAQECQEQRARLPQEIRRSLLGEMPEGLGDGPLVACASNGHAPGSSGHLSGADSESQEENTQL
HIF activator: HIF pathway transcriptional activators, primary screen, cell-based, U2OS HRE-luciferase, luminescence | U2OS HRE-luciferase reporter; normalized: DMSO 0%, desferrioxamine 100% | activation, % at 7.5 µM (by protocol) | 300,000 tested, 0.32% active | AID 1910, 2009;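 active = mean activation of at least 10% of the iron chelator positive control signal, with at least half of replicates also reaching 10%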
AHR act: AHR activators, primary screen, cell-based, luminescence, luciferase reporter, human | Aryl hydrocarbon receptor (Homo sapiens), P35869 | AHR-responsive luciferase reporter cells | 320,000 tested, 2.5% active | activation, % at 5 µM; in the data active = activation above about 47%
sPLA2-III inh: human group III sPLA2 inhibitors, primary screen, biochemical, QFRET, BODIPY PC-A2 liposome substrate | QFRET BODIPY PC-A2 liposome hydrolysis, fluorescence | inhibition, % at 12.2 µM | 370,000 tested, 0.56% active | AID 743126, 2013;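 active = inhibition above mean plus 3 SD of compounds lying within the high and low control bounds, cut at about 19% in these data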
CR mimetic SO: reduction of superoxide in aged yeast, primary screen, HTS; 330,000 tested, 0.18% active; S. cerevisiae aged cells, superoxide DHE fluorescence; stronger effect = lower value; AID 2690, 2010; superoxide response (% of plate mean), % at 10 µM;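 active = superoxide response under a set limit, about three screen SD below normal, cut at about 65% in these data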;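 also: yeast aged for seven days with compound at 30 °C before DHE staining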
PLCg1 inh: PLC-gamma1 enzyme inhibitors, primary screen, biochemical, fluorescence, purified enzyme | AID 720700, 2013 | 370,000 tested, 0.84% active | inhibition, % at 12.2 µM | fluorogenic substrate; in the data active = inhibition above about 9.5%
hGIII sPLA2 conf: human group III sPLA2 inhibitors, confirmation, biochemical, QFRET, triplicate; shares compounds with sPLA2-III inh; recombinant hGIII-sPLA2, BODIPY PC-A2 QFRET fluorescence; inhibition, % at 12.2 µM; 2,000 tested, 34% active;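 active = mean inhibition across triplicates above the hit cutoff set in the earlier primary screen, cut at about 19% in these data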
535nm interf: 535nm fluorescence optical interference, confirmation, artefact control for HGIII-sPLA2 inhibitor project, biochemical, QFRET; shares compounds with sPLA2-III inh; 2,000 tested, 8.5% active; inhibition, % at 12.2 µM; BODIPY FL product fluorescence interference;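 active = average inhibition above the solvent-only control mean plus 3 SD, cut at about 6% in these data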
BODIPY interf DR: 535nm fluorescence optical interference, dose response, artefact control for HGIII-sPLA2 inhibitor project, biochemical, QFRET; BODIPY FL product fluorescence interference, cell-free; 240 tested, under 10 active; IC50, µM; shares compounds with sPLA2-III inh;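 active = IC50 at or below 10 µM; inactive = IC50 above 10 µM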
Each line names hits and unclear results; the compound was inactive in the other large screens (follow-up assays come after a bar, where shown).

NC(COCc1ccccc1)c1csc(Nc2nncc3ccccc23)n1 (stereo not given)	none (no result: HIF activator, AHR act, CR mimetic SO)
NS(=O)(=O)c1ccc(NC(=S)NC(=O)c2cccs2)cc1	none
Cc1ccc(C(=O)NC(=S)/C=C2\N(C)c3ccccc3C2(C)C)cc1	sPLA2-III inh 30 | hGIII sPLA2 conf 45 | 535nm interf inactive | BODIPY interf DR inactive
O=C(CSc1nnc(NCc2ccccc2)s1)N1CCOCC1	sPLA2-III inh 27 | hGIII sPLA2 conf inactive | 535nm interf inactive
CN(C)S(=O)(=O)c1cccc(NC(=S)NNC(=O)c2cc3ccccc3cc2O)c1	sPLA2-III inh 37.1 (no result: HIF activator) | hGIII sPLA2 conf 35.9 | 535nm interf 13.2
O=C(CSc1nc2ccccc2s1)NNC(=S)Nc1ccc(Br)cc1	AHR act 53, sPLA2-III inh 23 | hGIII sPLA2 conf inactive | 535nm interf inactive
Oc1[nH]c2ccccc2c1N=NC(=S)NCC1CCCO1 (stereo not given)	none
NC(=O)C1CC(=O)N(c2ccc(OCc3ccc(Cl)c(Cl)c3)cc2)C1 (stereo not given)	sPLA2-III inh 21 (no result: HIF activator, AHR act, CR mimetic SO) | hGIII sPLA2 conf inactive | 535nm interf inactive
COc1ccc(NC(=S)Nc2ccc3nccnc3c2)cc1	sPLA2-III inh 23 | hGIII sPLA2 conf inactive | 535nm interf inactive
O=C(NNc1nc(-c2ccccc2)cs1)c1ccco1	AHR act 72, sPLA2-III inh 27 | hGIII sPLA2 conf 29 | 535nm interf inactive | BODIPY interf DR inactive
O=C(Nc1ccccc1)c1ccccc1NC(=O)c1ccccc1[N+](=O)[O-]	none
COc1ccc(C(=O)NC(=S)NNC(=O)c2ccccc2C)cc1	sPLA2-III inh 25 | hGIII sPLA2 conf 29 | 535nm interf inactive
CC(C)[C@H](NS(=O)(=O)c1ccccc1)C(=O)Nc1nccs1	none (no result: HIF activator)
CCCCOCC1CN(CCCC)S(=O)(=O)c2c(cccc2N2CCCCC2)O1 (stereo not given)	none (no result: HIF activator, AHR act, CR mimetic SO)
COCCn1c(N)c(N(Cc2ccccc2)C(=O)COc2ccccc2F)c(=O)[nH]c1=O	none (no result: HIF activator)
COc1cccc(CNC(=O)CN2CCCc3ccccc32)c1	none (no result: HIF activator, AHR act, CR mimetic SO)
COC(=O)C1=CN(c2ccc(OC)cc2OC)C(N)=C(C#N)C1c1cccc([N+](=O)[O-])c1 (stereo not given)	none (no result: HIF activator, AHR act, CR mimetic SO)
Cc1ccc(/C=N/n2c(-c3ccco3)n[nH]c2=S)cc1	sPLA2-III inh 22 | hGIII sPLA2 conf inactive | 535nm interf inactive
COc1ccc(CC(=O)NNC(=O)c2cnccn2)cc1	sPLA2-III inh 20 | hGIII sPLA2 conf inactive | 535nm interf inactive
O=C(O)CC1(CC(=O)NCc2cc(F)cc3c2OCOC3)CCCCC1	sPLA2-III inh 20 | hGIII sPLA2 conf inactive | 535nm interf inactive
O=C(Nc1nc(-c2ccccn2)cs1)c1cc2ccccc2o1	sPLA2-III inh 31 | hGIII sPLA2 conf 19 | 535nm interf inactive
Cc1cccc(/C=N/n2c(-c3ccco3)n[nH]c2=S)c1	none
CN(Cc1cccs1)C(=O)COC(=O)CNC(N)=O	none
COc1cc(CC(NC(C)=O)C(=O)NC2CCN(c3c(Cc4ccccc4)c(C)nc4ncnn34)CC2)cc(OC)c1 (stereo not given)	sPLA2-III inh 22 (no result: HIF activator) | hGIII sPLA2 conf inactive | 535nm interf inactive
CCc1nc2ccc(C(=O)NCCCN3CCCC3=O)cn2c1N(CC)C(C)=O	none (no result: HIF activator, AHR act, CR mimetic SO)
CCCN1Cc2cccc(C(=O)NCCc3cccc(C)c3)c2C1=O	none
N#C/C(=N\Nc1ccccc1)C(N)=S	sPLA2-III inh 19.4 | hGIII sPLA2 conf 33.4 | 535nm interf inactive
CCC(=O)Nc1ccc2c(c1)C(=O)N(C)[C@@H]1CC[C@@H](CC(=O)NCc3ccc(OC)cc3)O[C@H]1CO2	sPLA2-III inh 19 (no result: HIF activator, AHR act, CR mimetic SO) | hGIII sPLA2 conf inactive | 535nm interf inactive
N=c1n(CCN2CCCCC2)c2ccccc2n1CC(=O)c1cccc([N+](=O)[O-])c1	none
Cc1c(C(=O)NNC(=S)NCc2ccc(Cl)cc2)oc2ccccc12	sPLA2-III inh 24 | hGIII sPLA2 conf inactive | 535nm interf 16
O=[N+]([O-])c1ccc(O)c(N=Cc2sc3ccccc3c2O)c1	sPLA2-III inh 26 | hGIII sPLA2 conf 36 | 535nm interf inactive | BODIPY interf DR inactive
O=[N+]([O-])c1cc(Cl)cc(/C=N/NC(=S)Nc2ccc(S(=O)(=O)N3CCOCC3)cc2)c1O	sPLA2-III inh 69 | hGIII sPLA2 conf 70 | 535nm interf 19
COc1cc(C(=O)NNC(=S)NC(=O)c2ccc3c(c2)OCO3)cc(OC)c1OC	sPLA2-III inh 24 | hGIII sPLA2 conf 37 | 535nm interf inactive | BODIPY interf DR inactive
COCCCNC(=O)CN1C(=O)CSc2ncccc21	sPLA2-III inh 19 (no result: HIF activator) | hGIII sPLA2 conf inactive | 535nm interf inactive
Cc1c(-c2cc(C(=O)O)no2)cnn1C	none
Cc1ccc(NC(=O)/C=C\C(=O)O)c([N+](=O)[O-])c1	sPLA2-III inh 21 | hGIII sPLA2 conf inactive | 535nm interf inactive
Cc1nc2ccccc2c(N)c1C(=O)/C=C/c1ccccc1	none
O=C(NC(=S)NNC(=O)c1cc2ccccc2cc1O)c1ccco1	sPLA2-III inh 21.0 | hGIII sPLA2 conf 27.9 | 535nm interf inactive | BODIPY interf DR inactive
Cc1ccc(C)c(NC(=O)c2cccc3c2-c2ccccc2C3=O)c1	none (no result: HIF activator, AHR act, CR mimetic SO)
COc1ccc(NC(=O)CN(C)C(=O)Cc2c(C)nc3ccccc3c2C)cc1	none
Cc1ccc2c(c1)c(C)c(C)n2CC(O)CN1CCCCC1C (stereo not given)	sPLA2-III inh 22 (no result: HIF activator) | hGIII sPLA2 conf 20 | 535nm interf inactive
C=CCNC(=O)CNS(=O)(=O)c1ccc(F)cc1	sPLA2-III inh 20 | hGIII sPLA2 conf inactive | 535nm interf inactive
CCCCCCCCNC(=S)NCCN1CCCCC1	sPLA2-III inh 23.1 (no result: AHR act, CR mimetic SO) | hGIII sPLA2 conf 21.4 | 535nm interf inactive
COc1ccc(NC(=S)NNC(=O)COc2ccc(Cl)cc2Cl)cc1	none
CCC1CCCCN1C(=S)NC(=O)c1cc(S(=O)(=O)N2CCOCC2)ccc1C (stereo not given)	sPLA2-III inh 20.5 | hGIII sPLA2 conf inactive | 535nm interf inactive
O=C(/C=C/c1cn(CC(O)CN2CCCCC2)c2ccccc12)c1ccccc1 (stereo not given)	none (no result: AHR act, CR mimetic SO)
Cc1cnc(C)c(Nc2nc(C(N)Cc3ccc(Cl)cc3)cs2)n1 (stereo not given)	sPLA2-III inh 24.9 (no result: HIF activator, AHR act, CR mimetic SO) | hGIII sPLA2 conf inactive | 535nm interf inactive
